Experimental findings from the supplement of paper PMC8866396 are described below.

± gives the standard deviation of the averaged measurements.

Assay [1] concerns IL-6-GFP PC-9GR. In words: cell viability (CCK-8 OD) relative to DMSO control (fraction of control); higher = more viable cells. To be noted: compound concentration: 10 uM; treatment time: 48 h. Put shortly:
(§1)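 Each well's viability is its CCK-8 optical density divided by that of the vehicle control well. The cells, PC-9 and PC-9GR lung cancer lines overexpressing IL-6-GFP from a lentiviral construct, were seeded at 3000 cells/well in 96-well plates and exposed for 48 h to each compound of a purchased 510-compound library at a final 10 μM, in two independent replicates.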

In assay [2] the test system is IL-6-GFP PC-9. The description is as above. To be noted: compound concentration: 10 uM; treatment time: 48 h. A digest of the protocol: as §1

Take `Cc1ccc(C(C)C)c(O)c1` [Thymol]: the cell viability is 0.9 ± 0.16 in assay [1] and 1.08 ± 0.2 in assay [2].

Regarding `Cc1coc2c1C(=O)C(=O)c1c-2ccc2c1CCCC2(C)C` [Tanshinone IIA], the cell viability came to 1.37 ± 0.095 in assay [1] and 0.705 ± 0.19 in assay [2].

Regarding `COC1CC2CCC(C)C(O)(O2)C(=O)C(=O)N2CCCCC2C(=O)OC(C(C)CC2CCC(OC(=O)C(C)(CO)CO)C(OC)C2)CC(=O)C(C)/C=C(\C)C(O)C(OC)C(=O)C(C)CC(C)/C=C/C=C/C=C/1C` (stereo not drawn), the cell viability was 0.524 ± 0.54 in assay [1] and 0.698 ± 0.12 in assay [2].

As to `Cc1ccc(Nc2nccc(N(C)c3ccc4c(C)n(C)nc4c3)n2)cc1S(N)(=O)=O.Cl`, the cell viability in assay [1] turned out to be 0.886 ± 0.13; in assay [2], 0.532 ± 0.1.

Turning to `C=CC(=O)Nc1cccc(Oc2nc(Nc3ccc(N4CCN(C)CC4)cc3)nc3ccsc23)c1`, the cell viability is 0.393 ± 0.19 in assay [1] and 0.465 ± 0.07 in assay [2].

Turning to `COc1cc2c3cc1Oc1c(OC)c(OC)cc4c1C(Cc1ccc(O)c(c1)Oc1ccc(cc1)CC3N(C)CC2)N(C)CC4` (stereo not drawn) [Berbamine], the cell viability in assay [1] was determined as 0.891 ± 0.25; in assay [2] it was 1.08 ± 0.14.

For `CCCCCCCCCCCCCCCCCCOP(=O)([O-])OC1CC[N+](C)(C)CC1` [Perifosine (KRX-0401)], the cell viability worked out at 0.943 ± 0.084 in assay [1] and 0.786 ± 0.059 in assay [2].

For the compound `COc1ccc2cc1Oc1ccc(cc1)CC1c3c(cc4c(c3Oc3cc5c(cc3OC)CCN(C)C5C2)OCO4)CCN1C` (stereo not drawn) [Cepharanthine], the cell viability worked out at 0.8242 ± 0.0069 in assay [1] and 0.73 ± 0.15 in assay [2].

For the compound `CC1CC2C(C(O)CC3(C)C2CCC3(O)C(=O)COC(=O)CCC(=O)O)C2(C)C=CC(=O)C=C12` (stereo not drawn) [Methylprednisolone hemisuccinate], the cell viability stood at 0.848 ± 0.037 in assay [1] and 0.911 ± 0.24 in assay [2].

For the compound `CN1CCC(=C2c3ccccc3CCc3sccc32)CC1.O=C(O)CC(O)C(=O)O` [Pizotifen Malate], the cell viability in assay [1] came out at 1.41 ± 0.064; in assay [2], 1.22 ± 0.16.

In the case of `Cc1ccc(Cl)c(Nc2ccccc2C(=O)[O][Na])c1Cl` [Meclofenamate Sodium], the values for the cell viability in assay [1] and in assay [2] were 0.983 ± 0.054 and 1.02 ± 0.11, respectively.

Regarding `C=C(NC(=O)C(=C)NC(=O)c1csc(C2=NC3c4csc(n4)C4NC(=O)c5csc(n5)C(C(C)(O)C(C)O)NC(=O)C5CSC(=N5)/C(=C/C)NC(=O)C(C(C)O)NC(=O)c5csc(n5)C3(CC2)NC(=O)C(C)NC(=O)C(=C)NC(=O)C(C)NC(=O)C(C(C)CC)NC2C=Cc3c(C(C)O)cc(nc3C2O)C(=O)OC4C)n1)C(N)=O` (stereo not drawn) [Thiostrepton], the figures for the cell viability in assay [1] and in assay [2] were 0.184 ± 0.083 and 0.412 ± 0.15, respectively.

For `CCN1CCN(Cc2ccc(Nc3ncc(F)c(-c4cc(F)c5nc(C)n(C(C)C)c5c4)n3)nc2)CC1.CS(=O)(=O)O`, the figures for the cell viability in assay [1] and in assay [2] were 0.42 ± 0.27 and 0.415 ± 0.016, respectively.

For `Cc1ccc(Nc2c(F)cccc2Cl)c(CC(=O)O)c1` [Lumiracoxib], the cell viability came out at 0.626 ± 0.15 in assay [1] and 0.853 ± 0.29 in assay [2].

On to `COc1ccc(-c2cc(=S)ss2)cc1` [Anethole trithione], for which the figures for the cell viability in assay [1] and in assay [2] were 0.868 ± 0.15 and 1.17 ± 0.031, respectively.

On to `Cc1cc2c(C(N)=O)cccc2n1-c1nc2c(c(NCc3ccccc3)n1)COCC2`, for which the cell viability in assay [1] amounted to 0.204 ± 0.1; in assay [2] it was 0.261 ± 0.0057.

Regarding `CC1(C(=O)O)CCC2(C)CCC3(C)C(=CC(=O)C4C5(C)CCC(OC6OC(C(=O)O)C(O)C(O)C6OC6OC(C(=O)O)C(O)C(O)C6O)C(C)(C)C5CCC43C)C2C1` (stereo not drawn) [Glycyrrhizin (Glycyrrhizic Acid)], the cell viability is 1.47 ± 0.11 in assay [1] and 1.29 ± 0.022 in assay [2].

Take `Cc1ccc(C(=O)Nc2ccc(CN3CCN(C)CC3)c(C(F)(F)F)c2)cc1C#Cc1cnc2cccnn12`: the values for the cell viability in assay [1] and in assay [2] were 0.464 ± 0.3 and 0.378 ± 0.19, respectively.

Consider `Nc1ccn(C2OC(CO)C(O)C2O)c(=O)n1` (stereo not drawn) [Cytarabine], for which the cell viability in assay [1] is 0.816 ± 0.077; in assay [2] it was 0.7893 ± 0.0033.

With `COc1nc2ccc(Br)cc2cc1C(c1ccccc1)C(O)(CCN(C)C)c1cccc2ccccc12.O=C(O)/C=C/C(=O)O` (stereo not drawn) [Bedaquiline fumarate], the cell viability is 1.18 ± 0.17 in assay [1] and 1.15 ± 0.067 in assay [2].

As for `CC(C)(O)CNc1nc(Nc2ccnc(C(F)(F)F)c2)nc(-c2cccc(C(F)(F)F)n2)n1` [Enasidenib (AG-221)], the figures for the cell viability in assay [1] and in assay [2] were 1.25 ± 0.65 and 1.03 ± 0.018, respectively.

For `Cc1nc(Nc2ccc(F)cc2)nc(N2CCc3ccccc3C2C)c1C.Cl` (stereo not drawn) [Revaprazan Hydrochloride], the values for the cell viability in assay [1] and in assay [2] were 1.63 ± 0.64 and 1.14 ± 0.043, respectively.

With `CC1CC2C3CCC4=CC(=O)C=CC4(C)C3(F)C(O)CC2(C)C1C(=O)CO` (stereo not drawn) [Desoximetasone], the cell viability in assay [1] was 0.815 ± 0.23; in assay [2], 1.08 ± 0.093.

Turning to `CC[N+](CC)(CC)CCOc1cccc(OCC[N+](CC)(CC)CC)c1OCC[N+](CC)(CC)CC.[I-].[I-].[I-]` [Gallamine Triethiodide], the cell viability in assay [1] is 1.34 ± 0.31; in assay [2] it was 1.202 ± 0.0034.
